# Records with an inconclusive call do not appear. Calls of active or inactive are those of the source. Calls follow the shape of the dose curve; as a rule, active = well fitted inhibition curve with a large enough effect; inconclusive = small, poorly fitted or top-dose-only effect; inactive = no such curve, though single readings can be large or run the other way.
# Biological target: RecQ-like DNA helicase BLM (Homo sapiens) (UniProt P54132)
# Assay: qHTS Validation Assay for Inhibitors of Bloom's syndrome helicase (BLM) (AID 2364)
# Settings: BLM helicase DNA unwinding, fluorescence, in vitro; series mostly up to 57.1 µM; activity change, negative = inhibition: at the top concentration
# Excerpt: Survival of cells and the faithful propagation of the genome depend on elaborate mechanisms of detecting and repairing DNA damage. Treatment of advanced cancer relies on radiation therapy or chemotherapy, which kill cancer cells by causing extensive DNA damage. It is often found, that cancer cells develop resistance to therapy through enhanced activity of DNA repair functions; this has led to an increased interest in developing drugs that interfere with DNA repair, which could sensitize cancer cells to conventional therapy.
# This validation qHTS assay pertains to human BLM, which is important in resolving abnormal DNA structures formed during replication or homologous recombination. Shutting down the expression of BLM leads to chromosomal instability and higher radiation sensitivity in cultured cells.
# The validation assay was a fluorescence quenching based kinetic qHTS for BLM Helicase DNA unwinding. The activity was measured as ATP-dependent separation of a 20-bp DNA duplex extended by 30-nt single-stranded tails (forked duplex). The forked DNA substrate was tagged with rhodamine fluorophore (carboxytetramethyl rhodamine, TAMRA) and BHQ-2 (Black Hole Quencher 2) dark quencher. Strand separation results in an increase in the fluorescence of TAMRA (excitation 525 nm, emission 598 nm). This substrate construct operates in a red-shifted region where very few compound library members have been noted to fluoresce (PubChem AIDs 593 and 594). An additional feature of the assay is the inclusion of 2.5 ug/ml poly (dIdC), to reduce interference by compounds such as DNA intercalators, a major source of false inhibitors.
# Ian Hickson, University of Oxford
# Opher Gileadi, Structural Genomics Consortium, University of Oxford
# Screening Center PI: Austin, C.P.
# Screening Center: NIH Chemical Genomics Center [NCGC]
# Three uL of reaction buffer (25 mM Tris-HCl (pH 8.0), 5 mM NaCl, 2 mM MgCl2, 1mM DTT, 0.01% Tween- 20, and 2.5 ug/ml poly(dI-dC), including enzyme (50 nM BLM), were dispensed into a 1536-well Greiner black assay plate via solenoid-valve based nanoliter dispensers. Compounds (23 nl each in columns 5-48) and control (23 nl each in column 2 as dose-response) were transferred via a Kalypsys pintool equipped with a 1536-pin array. The plates were incubated for 15 min at room temperature, and then 1 ul of substrates (200 nM DNA and 2 mM ATP, final concentrations) was added to start the reaction. The plate was transferred into a ViewLux high-throughput CCD imager where the reaction progress was measured in a discontinuous kinetic mode (two reads spaced 2 hours apart, with intermediate room temperature incubation of the covered assay plate) by using standard red-fluorescence optics (excitation filter 525 nm, emission filter 598 nm). Enzyme-free and vehicle (DMSO) controls were included for signal normalization.
# Potency is read from the fitted curve at half-maximal effect.
# Sequence of RecQ-like DNA helicase BLM (Homo sapiens) (P54132 whole entry, looked up): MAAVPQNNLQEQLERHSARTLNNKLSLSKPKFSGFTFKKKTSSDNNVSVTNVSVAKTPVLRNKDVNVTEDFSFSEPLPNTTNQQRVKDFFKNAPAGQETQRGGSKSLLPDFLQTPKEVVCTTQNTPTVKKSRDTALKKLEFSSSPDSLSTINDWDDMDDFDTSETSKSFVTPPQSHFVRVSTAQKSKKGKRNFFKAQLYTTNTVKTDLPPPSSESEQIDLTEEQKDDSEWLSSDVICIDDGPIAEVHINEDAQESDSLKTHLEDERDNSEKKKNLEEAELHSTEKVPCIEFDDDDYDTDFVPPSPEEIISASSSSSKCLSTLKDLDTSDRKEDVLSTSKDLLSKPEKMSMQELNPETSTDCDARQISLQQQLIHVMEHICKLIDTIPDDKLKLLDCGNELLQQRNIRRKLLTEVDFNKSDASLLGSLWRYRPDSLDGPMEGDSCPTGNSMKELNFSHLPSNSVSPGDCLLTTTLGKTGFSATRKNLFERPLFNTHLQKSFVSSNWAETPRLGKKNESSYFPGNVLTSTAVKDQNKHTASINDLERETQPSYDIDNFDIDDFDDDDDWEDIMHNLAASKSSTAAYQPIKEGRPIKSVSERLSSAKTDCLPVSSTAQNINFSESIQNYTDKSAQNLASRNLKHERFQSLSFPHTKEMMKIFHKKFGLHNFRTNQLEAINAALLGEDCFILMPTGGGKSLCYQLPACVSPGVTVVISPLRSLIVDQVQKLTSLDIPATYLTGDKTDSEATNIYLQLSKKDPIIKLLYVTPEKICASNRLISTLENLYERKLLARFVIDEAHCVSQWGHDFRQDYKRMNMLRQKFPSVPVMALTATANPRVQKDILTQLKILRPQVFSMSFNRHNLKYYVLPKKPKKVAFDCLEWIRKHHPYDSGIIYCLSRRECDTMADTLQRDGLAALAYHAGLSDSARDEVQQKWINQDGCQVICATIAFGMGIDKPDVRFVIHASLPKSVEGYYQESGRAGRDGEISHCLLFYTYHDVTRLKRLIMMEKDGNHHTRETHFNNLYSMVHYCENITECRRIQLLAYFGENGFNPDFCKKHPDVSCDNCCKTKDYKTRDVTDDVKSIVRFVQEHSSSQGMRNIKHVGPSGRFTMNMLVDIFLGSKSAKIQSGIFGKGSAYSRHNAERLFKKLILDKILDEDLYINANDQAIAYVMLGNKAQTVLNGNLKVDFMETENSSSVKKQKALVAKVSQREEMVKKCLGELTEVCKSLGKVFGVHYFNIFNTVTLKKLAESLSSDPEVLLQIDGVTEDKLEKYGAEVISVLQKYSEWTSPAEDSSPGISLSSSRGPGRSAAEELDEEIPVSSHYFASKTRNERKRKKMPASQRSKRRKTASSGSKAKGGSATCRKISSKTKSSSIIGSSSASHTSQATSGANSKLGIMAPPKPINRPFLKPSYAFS
SMILES,"activity change, negative = inhibition",Potency
O=C(CCNNC(=O)c1ccncc1)NCc1ccccc1,-10.3% (inactive),
COc1cc(C(=O)OCCCN2CCCN(CCCOC(=O)c3cc(OC)c(OC)c(OC)c3)CC2)cc(OC)c1OC,13% (inactive),
c1cc(CN2CCCCC2)cc(OCCCNc2nc3ccccc3s2)c1,4.49% (inactive),
O=C(O)CCCCCCCC(=O)O,-6.76% (inactive),
CCc1cccc(N(C)C(N)=Nc2cccc3ccccc23)c1,5.32% (inactive),
Cc1ccc(S(=O)(=O)NC(=O)NN2CCCCCC2)cc1,-3.51% (inactive),
CN(C)CC/C=C1\c2ccccc2COc2ccccc21,-9.73% (inactive),
COCC(=O)O[C@]1(CCN(C)CCCc2nc3ccccc3[nH]2)CCc2cc(F)ccc2[C@@H]1C(C)C,-4.85% (inactive),
CC(C(=O)O)c1ccc(CC2CCCC2=O)cc1 (stereo not given),-10% (inactive),
COc1ccc(CCN(C)CCCC(C#N)(c2cc(OC)c(OC)c(OC)c2)C(C)C)cc1OC (stereo not given),-10.1% (inactive),
CN1CCN(CC(=O)N2c3ccccc3C(=O)Nc3cccnc32)CC1,-8.93% (inactive),
OCCN1CCN(CCCN2c3ccccc3C=Cc3ccccc32)CC1,-6.47% (inactive),
CCN(CC)CCOCCOC(=O)C1(c2ccccc2)CCCC1,-3.08% (inactive),
C[C@]12CCC(=O)C=C1CC[C@@H]1[C@@H]2C(=O)C[C@@]2(C)[C@H]1CC[C@]2(O)C(=O)CO,-7.34% (inactive),
CNC1(C)C2CCC(C2)C1(C)C (stereo not given),-8.05% (inactive),
C(=C\c1ccccc1)/CN1CCN(C(c2ccccc2)c2ccccc2)CC1,-9.19% (inactive),
CC(C)COCC(CN(Cc1ccccc1)c1ccccc1)N1CCCC1 (stereo not given),-9.64% (inactive),
CC(C)[N+](C)(CCOC(=O)C1c2ccccc2Oc2ccccc21)C(C)C,1.73% (inactive),
C=CCc1ccccc1OCC(O)CNC(C)C (stereo not given),-8.63% (inactive),
CCn1ccnc1CC1COc2ccccc2O1 (stereo not given),-7% (inactive),

SMILES,"activity change, negative = inhibition",Potency
CN(C)C(=O)Oc1cccc([N+](C)(C)C)c1,-19.9% (inactive),
Nc1nc(N)c2nc(-c3ccccc3)c(N)nc2n1,-8.83% (inactive),
Nc1c2c(nc3ccccc13)CCCC2O (stereo not given),-7.91% (inactive),
O=c1[nH]c(=O)n([C@H]2C[C@H](O)[C@@H](CO)O2)cc1Br,-8.67% (inactive),
FC(F)(F)c1ccccc1-n1ccnc1,-9.76% (inactive),
CC(=O)[C@]1(O)Cc2c(O)c3c(c(O)c2[C@@H](O[C@H]2C[C@H](N)[C@H](O)[C@H](C)O2)C1)C(=O)c1ccccc1C3=O,,12.6 µM (active)
CN(C)CCCN1c2ccccc2Sc2ccccc21,-6.1% (inactive),
CC(C)NNC(=O)c1ccncc1,-8.57% (inactive),
CCn1cc(C(=O)O)c(=O)c2cc3c(cc21)OCO3,-2.61% (inactive),
CCN1CCC[C@H]1CNC(=O)c1c(O)c(Cl)cc(Cl)c1OC,-7.8% (inactive),
CCCNC(C)C(=O)Nc1ccccc1C (stereo not given),-10.5% (inactive),
COC(=O)[C@@H](N)Cc1ccc(O)c(O)c1,-11.2% (inactive),
CN=C(NC#N)NCCSCc1nc[nH]c1C,-12.2% (inactive),
CNCCC(Oc1ccccc1OC)c1ccccc1 (stereo not given),-12.6% (inactive),
NC(=O)N1c2ccccc2C=Cc2ccccc21,-10.5% (inactive),
O=C(CCCN1CCC(O)(c2cccc(C(F)(F)F)c2)CC1)c1ccc(F)cc1,-10.3% (inactive),
C#CCN(C)CCCOc1ccc(Cl)cc1Cl,-5.99% (inactive),
C[C@H](CS)C(=O)N1CCC[C@H]1C(=O)O,-8.08% (inactive),
CN(C)CC[C@@H](c1ccc(Br)cc1)c1ccccn1,-4.78% (inactive),
c1cnc(N2CCN(Cc3ccc4c(c3)OCO4)CC2)nc1,-14% (inactive),

# Source: PubChem BioAssay (NCATS)
